Measurements published in PubChem BioAssay (Tox21).
“And” between values parts separate entries of the source, which are not always exact repeats. Equal entries are not always repeated. Records with an inconclusive call do not appear. A call without a number means that no potency is given here. Where a structure was tested more than once in an assay, its records may differ in their call. The source made the active and inactive calls. Unless noted, calls come from the whole dose curve; as a rule, active = well fitted curve in the direction sought with a large enough effect in the repeat runs; inconclusive = weak or mixed curves; inactive = no such curve, though single readings can be large; an effect the other way counts as inactive or inconclusive.

Experiments:
[1] = Human pregnane X receptor (PXR) small molecule agonists, qHTS cell viability counter screen (AID 1346977); note: nearly all actives have a fitted effect of over 50% in size
Procedure, shortened: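 Tox21 qHTS format; PXR-Luc HepG2, 2,000/well, charcoal-stripped FBS 5%. Cpd exposure 24hr. Read: CellTiter-Fluor fluorescence, multiplexed with luciferase.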

[2] = Caspase-3/7 induction in HepG2 cells by small molecules, qHTS assay (AID 1346978); note: nearly all actives have a fitted effect of over 15% in size
Procedure, shortened: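 Caspase-3/7 induction was measured by Caspase-Glo 3/7 luminescence (30 min, room temperature) after a 17 hr compound exposure of wild-type HepG2 cells seeded at 2,000 per well and pre-incubated 5 hr.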

[3] = Caspase-3/7 induction in CHO-K1 cells by small molecules, qHTS cell viability counter screen (AID 1346979); note: nearly all actives have a fitted effect of over 35% in size; note: potency is the fitted concentration of half-maximal effect
Procedure, shortened: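 CellTiter-Fluor viability check, qHTS format: wild-type CHO-K1, 16hr compound treatment, 1hr reagent incubation, fluorescence read.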

[4] = Caspase-3/7 induction in CHO-K1 cells by small molecules, qHTS assay (AID 1346980); note: nearly all actives have a fitted effect of over 15% in size
Procedure, shortened: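 Luminescent Caspase-Glo 3/7 read (30min, room temperature) quantified apoptosis induction. Cells were wild-type CHO-K1, treated with compound for 17hr at 37 C and 5% CO2.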

[5] = Caspase-3/7 induction in HepG2 cells by small molecules, qHTS cell viability counter screen (AID 1346981); note: nearly all actives have a fitted effect of over 30% in size; note: potency is the fitted concentration of half-maximal effect
Procedure, shortened: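 Wild-type HepG2 cells (2,000/well) were allowed to settle for 5 hr at 37 C, 5% CO2, then dosed with compounds in DMSO by pin transfer. After 16 hr at 37 C, CellTiter-Fluor was added and fluorescence read 1 hr later.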

[6] = molecular target: Nuclear receptor subfamily 1 group I member 2 (Homo sapiens) (UniProt O75469); assay: Human pregnane X receptor (PXR) small molecule agonists, qHTS assay (AID 1346982); note: nearly all actives have a fitted effect of over 35% in size; note: potency is the fitted concentration of half-maximal effect
Procedure, shortened: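 PXR-Luc HepG2 cells (CYP3A4 promoter-driven luciferase) were seeded in medium with 5% charcoal-stripped FBS, left 5 hr at 37 C, then exposed to compounds in DMSO for 24 hr. Luminescence was read after ONE-Glo addition.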

[7] = molecular target: Acetylcholinesterase (Homo sapiens) (UniProt P22303); assay: Acetylcholinesterase (AChE) small molecule antagonists: colormetric cell-based qHTS assay (AID 1347395; calls by dose curve; note: nearly all actives have a fitted effect of over 30% in size; note: potency is the fitted concentration of half-maximal effect)
Procedure, shortened: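 AChE inhibition read colorimetrically via DTNB–thiocholine in SH-SY5Y cells. Compound 30 min, substrate 90 min, both 37 C.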

[8] = molecular target: Acetylcholinesterase (Homo sapiens) (UniProt P22303); assay: Acetylcholinesterase (AChE) small molecule antagonists: enzyme-based qHTS assay (AID 1347397; calls by dose curve; note: nearly all actives have a fitted effect of over 55% in size; note: potency is the fitted concentration of half-maximal effect); details: Potency: AChE enzyme activity inhibition
Procedure, shortened: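 Absorbance-based detection of thiocholine with DTNB served as the read-out. Recombinant human AChE was exposed to compound for 30 min at RT before a 10 min RT incubation with acetylthiocholine.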

[9] = molecular target: Acetylcholinesterase (Homo sapiens) (UniProt P22303); assay: Acetylcholinesterase (AChE) small molecule antagonists: fluorescence cell-based qHTS assay (AID 1347398; calls by dose curve; note: nearly all actives have a fitted effect of over 50% in size; note: potency is the fitted concentration of half-maximal effect); details: Potency: AChE activity
Procedure, shortened: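 Fluorimetric cell-based assay: intact SH-SY5Y cells, 30 min compound preincubation at 37 C, acetylthiocholine substrate with thiol probe Thiolite Green, 40 min RT development, fluorescence 490/520 nm.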

[10] = molecular target: Acetylcholinesterase (Homo sapiens) (UniProt P22303); assay: Acetylcholinesterase (AChE) small molecule antagonists: enzyme-based qHTS assay with human liver microsomes (AID 1347399; calls by dose curve; note: nearly all actives have a fitted effect of over 60% in size); details: Potency: qHTS inhibition
Procedure, shortened: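 Recombinant human AChE (50 mU/mL in the enzyme mix) and human liver microsomes (0.25 mg/mL final) were preincubated with compound and NADPH (0.25 mg/mL final) for 30 min at 37 C. Acetylthiocholine/DTNB was then added; thiocholine was read colorimetrically after 10 min at room temperature.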

[11] = molecular target: Cytochrome P450 2D6 (Homo sapiens) (UniProt P10635); assay: Cytochrome P450 Family 2 Subfamily D Member 6 (CYP2D6) small molecule antagonists: luciferase reporter qHTS assay (AID 1671196); note: nearly all actives have a fitted effect of over 50% in size; note: potency is the fitted concentration of half-maximal effect
Procedure, shortened: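 CYP2D6 enzyme–substrate mix was held with compound for 10 min at room temperature, then NADPH regeneration solution was added and the reaction ran 1 h at room temperature. Luciferin product was detected by luminescence after 20 min with detection reagent.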

[12] = molecular target: Cytochrome P450 2C19 (Homo sapiens) (UniProt P33261); assay: Cytochrome P450 Family 2 Subfamily C Member 19 (CYP2C19) small molecule antagonists: luciferase reporter qHTS assay (AID 1671197); note: nearly all actives have a fitted effect of over 65% in size; note: potency is the fitted concentration of half-maximal effect
Procedure, shortened: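 P450-Glo CYP2C19 system: enzyme-substrate mix with compound 10 min at room temperature, then NADPH regeneration solution, 1 h at 37C. Proluciferin-to-luciferin conversion detected by luminescence after 20 min with detection reagent; ketoconazole as positive control.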

[13] = molecular target: Cytochrome P450 2C9 (Homo sapiens) (UniProt P11712); assay: Cytochrome P450 Family 2 Subfamily C Member 9 (CYP2C9) small molecule antagonists: luciferase reporter qHTS assay (AID 1671198); note: nearly all actives have a fitted effect of over 50% in size; note: potency is the fitted concentration of half-maximal effect
Procedure, shortened: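 Enzyme-substrate mix preincubated with compound 10 min at room temperature; reaction started with NADPH regeneration solution, 1 h 37C. Luminescent luciferin product read after 20 min detection reagent.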

[14] = molecular target: Voltage-gated inwardly rectifying potassium channel KCNH2 (Homo sapiens) (UniProt Q12809); assay: Human Ether-a-go-go-Related Gene (hERG) channel small molecule antagonists: fluorescence cell-based qHTS assay (AID 1671200)
Procedure, shortened: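 Kinetic two-minute fluorescence traces, sampled at 1 s, were collected following thallium stimulus of U2OS cells (1000 per well) that had been cultured overnight at 37 C and loaded with FluxOR II.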

[15] = molecular target: Cytochrome P450 3A4 (Homo sapiens) (UniProt P08684); assay: Cytochrome P450 Family 3 Subfamily A Member 4 (CYP3A4) small molecule antagonists: luciferase reporter qHTS assay (AID 1671201); note: nearly all actives have a fitted effect of over 50% in size; note: potency is the fitted concentration of half-maximal effect
Procedure, shortened: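 Proluciferin-to-luciferin conversion by CYP3A4, NADPH-regenerated, 1 h RT; luminescence read as RLU. Ketoconazole as control.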

[16] = molecular target: Nuclear receptor subfamily 1 group I member 2 (Homo sapiens) (UniProt O75469); assay: CYP3A4 induction through human pregnane X receptor (PXR) by small molecules, qHTS assay (AID 1346984); note: nearly all actives have a fitted effect of over 40% in size
Procedure, shortened: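 DPX-2 cells (HepG2 co-transfected with PXR and CYP3A4 promoter-luciferase) treated with compounds 24 h at 37C; luciferin-IPA CYP3A4 substrate 3uM final added for 3 h, then One-Glo; luminescence read. qHTS format.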

[17] = molecular target: Nuclear receptor subfamily 1 group I member 2 (Homo sapiens) (UniProt O75469); assay: Human pregnane X receptor (PXR) activation by small molecules, qHTS assay (AID 1346985); note: nearly all actives have a fitted effect of over 40% in size
Procedure, shortened: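 DPX-2 cells (HepG2 co-transfected with a PXR response element and a CYP3A4-promoter luciferase construct) were seeded at 2,000 per well, rested 5 hr at 37C, then exposed to DMSO-dissolved compounds for 24 hr. Activation was read as luciferase luminescence.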

[18] = molecular target: Nuclear receptor subfamily 1 group I member 2 (Rattus norvegicus) (UniProt Q9R1A7); assay: Rat pregnane X receptor (rPXR) activation by small molecules, qHTS assay (AID 1346983); details: rPXR luciferase reporter cells, One-Glo luminescence, 24 h; max activation: stronger effect = higher value; note: nearly all actives have a fitted effect of over 20% in size
Procedure, shortened: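 Luminescent readout (One-Glo luciferase, 30 min room temperature) followed 24 hr compound treatment at 37 C of rPXR cells plated 2,000 per well and preincubated 5hr; qHTS format with compounds delivered in DMSO.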

[19] = molecular target: Thyrotropin-releasing hormone receptor (Homo sapiens) (UniProt P34981); assay: qHTS assay to identify small molecule agonists of the thyrotropin-releasing hormone receptor (TRHR) signaling pathway (AID 1346891; calls by dose curve; note: series mostly up to about 58 µM)
Procedure, shortened: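 Screening of agonists relied on calcium signalling in HEK293 cells expressing human TRHR: dye loading 2 h at 37 °C preceded compound addition and a 3-min fluorescence time course.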

[20] = molecular target: Cytochrome P450 1A2 (Homo sapiens) (UniProt P05177); assay: Cytochrome P450 Family 1 Subfamily A Member 2 (CYP1A2) small molecule antagonists: luciferase reporter qHTS assay (AID 1671199); note: nearly all actives have a fitted effect of over 50% in size; note: potency is the fitted concentration of half-maximal effect
Procedure, shortened: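 Human CYP1A2 activity measured with a P450-Glo proluciferin substrate; compounds in DMSO preincubated 10 min at room temperature with enzyme-substrate mix, then NADPH regeneration system added for 1 h. Luciferin detection reagent, 20 min, luminescence read.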

Chain of Cytochrome P450 2C19 (Homo sapiens) (P33261 whole entry, looked up): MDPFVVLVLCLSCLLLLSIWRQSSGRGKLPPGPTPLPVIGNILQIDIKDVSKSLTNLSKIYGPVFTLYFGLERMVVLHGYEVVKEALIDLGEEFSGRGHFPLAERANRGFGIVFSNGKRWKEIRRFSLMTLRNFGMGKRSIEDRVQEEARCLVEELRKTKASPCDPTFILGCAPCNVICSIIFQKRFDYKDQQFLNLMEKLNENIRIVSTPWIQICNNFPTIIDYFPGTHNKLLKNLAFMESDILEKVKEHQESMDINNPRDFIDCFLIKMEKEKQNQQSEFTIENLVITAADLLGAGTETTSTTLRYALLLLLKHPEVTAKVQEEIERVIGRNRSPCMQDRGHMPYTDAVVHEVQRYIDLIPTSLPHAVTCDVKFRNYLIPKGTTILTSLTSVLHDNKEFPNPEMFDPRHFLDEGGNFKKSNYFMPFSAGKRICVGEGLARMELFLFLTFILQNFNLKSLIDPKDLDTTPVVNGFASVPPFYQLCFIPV
Chain of Thyrotropin-releasing hormone receptor (Homo sapiens) (P34981 whole entry, looked up): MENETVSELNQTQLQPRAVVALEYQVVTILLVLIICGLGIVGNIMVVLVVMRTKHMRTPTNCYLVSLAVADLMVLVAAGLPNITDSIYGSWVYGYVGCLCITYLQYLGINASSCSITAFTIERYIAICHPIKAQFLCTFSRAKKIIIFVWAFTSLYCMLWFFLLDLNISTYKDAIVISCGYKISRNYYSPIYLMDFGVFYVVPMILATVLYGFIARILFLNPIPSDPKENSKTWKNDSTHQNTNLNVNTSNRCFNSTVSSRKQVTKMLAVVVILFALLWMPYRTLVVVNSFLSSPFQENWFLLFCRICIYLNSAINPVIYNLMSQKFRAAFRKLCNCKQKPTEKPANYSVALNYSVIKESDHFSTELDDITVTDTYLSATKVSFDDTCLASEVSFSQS
Chain of Cytochrome P450 2C9 (Homo sapiens) (P11712 whole entry, looked up): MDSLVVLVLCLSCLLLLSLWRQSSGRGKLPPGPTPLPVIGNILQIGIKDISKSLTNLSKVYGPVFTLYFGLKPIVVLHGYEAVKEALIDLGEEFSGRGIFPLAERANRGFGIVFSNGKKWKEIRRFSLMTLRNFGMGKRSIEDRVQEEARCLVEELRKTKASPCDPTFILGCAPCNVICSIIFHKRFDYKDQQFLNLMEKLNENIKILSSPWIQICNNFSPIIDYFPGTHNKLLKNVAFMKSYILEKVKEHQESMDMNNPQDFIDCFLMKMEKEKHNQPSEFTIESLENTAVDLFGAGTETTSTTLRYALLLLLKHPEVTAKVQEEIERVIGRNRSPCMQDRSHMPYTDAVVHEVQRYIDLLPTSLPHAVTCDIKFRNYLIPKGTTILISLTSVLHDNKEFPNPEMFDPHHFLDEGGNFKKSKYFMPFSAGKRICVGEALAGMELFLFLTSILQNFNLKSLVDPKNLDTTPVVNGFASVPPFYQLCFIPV
Chain of Cytochrome P450 2D6 (Homo sapiens) (P10635 whole entry, looked up): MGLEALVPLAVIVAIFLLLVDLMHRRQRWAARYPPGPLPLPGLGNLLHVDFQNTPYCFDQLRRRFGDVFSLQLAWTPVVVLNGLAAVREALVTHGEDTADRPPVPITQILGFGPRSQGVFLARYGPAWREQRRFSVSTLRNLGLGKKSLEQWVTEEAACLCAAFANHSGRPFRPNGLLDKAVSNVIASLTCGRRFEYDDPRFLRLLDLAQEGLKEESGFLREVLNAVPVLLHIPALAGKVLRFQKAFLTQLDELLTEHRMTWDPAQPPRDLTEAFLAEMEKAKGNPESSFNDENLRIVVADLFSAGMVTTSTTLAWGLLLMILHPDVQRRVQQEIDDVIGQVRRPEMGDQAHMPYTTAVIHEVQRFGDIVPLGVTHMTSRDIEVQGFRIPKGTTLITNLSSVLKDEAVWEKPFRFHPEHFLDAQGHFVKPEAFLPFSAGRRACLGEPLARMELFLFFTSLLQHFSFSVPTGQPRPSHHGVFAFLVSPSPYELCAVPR
Chain of Nuclear receptor subfamily 1 group I member 2 (Rattus norvegicus) (Q9R1A7 whole entry, looked up): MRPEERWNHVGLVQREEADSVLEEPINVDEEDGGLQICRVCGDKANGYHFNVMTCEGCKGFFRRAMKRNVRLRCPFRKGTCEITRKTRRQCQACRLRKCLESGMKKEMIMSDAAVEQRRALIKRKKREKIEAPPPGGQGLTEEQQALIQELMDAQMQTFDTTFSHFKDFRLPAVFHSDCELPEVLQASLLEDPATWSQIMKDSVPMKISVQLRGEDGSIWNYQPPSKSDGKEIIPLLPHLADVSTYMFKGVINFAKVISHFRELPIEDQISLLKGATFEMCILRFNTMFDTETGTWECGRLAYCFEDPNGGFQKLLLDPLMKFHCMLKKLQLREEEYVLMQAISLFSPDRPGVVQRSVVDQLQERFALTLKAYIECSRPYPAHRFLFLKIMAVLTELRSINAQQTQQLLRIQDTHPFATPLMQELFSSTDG
Chain of Nuclear receptor subfamily 1 group I member 2 (Homo sapiens) (O75469 whole entry, looked up): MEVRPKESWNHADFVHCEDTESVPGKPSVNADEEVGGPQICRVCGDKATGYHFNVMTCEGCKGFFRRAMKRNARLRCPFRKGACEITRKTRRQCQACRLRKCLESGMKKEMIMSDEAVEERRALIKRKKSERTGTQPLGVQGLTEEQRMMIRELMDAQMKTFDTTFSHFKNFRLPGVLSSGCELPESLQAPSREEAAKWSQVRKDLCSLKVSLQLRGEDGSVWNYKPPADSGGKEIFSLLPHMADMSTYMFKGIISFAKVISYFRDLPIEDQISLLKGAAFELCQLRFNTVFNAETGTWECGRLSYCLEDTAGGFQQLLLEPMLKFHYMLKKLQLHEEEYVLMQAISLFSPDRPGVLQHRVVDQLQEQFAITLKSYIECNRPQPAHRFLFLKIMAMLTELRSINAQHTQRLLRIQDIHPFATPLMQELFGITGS
Chain of Voltage-gated inwardly rectifying potassium channel KCNH2 (Homo sapiens) (Q12809 whole entry, looked up): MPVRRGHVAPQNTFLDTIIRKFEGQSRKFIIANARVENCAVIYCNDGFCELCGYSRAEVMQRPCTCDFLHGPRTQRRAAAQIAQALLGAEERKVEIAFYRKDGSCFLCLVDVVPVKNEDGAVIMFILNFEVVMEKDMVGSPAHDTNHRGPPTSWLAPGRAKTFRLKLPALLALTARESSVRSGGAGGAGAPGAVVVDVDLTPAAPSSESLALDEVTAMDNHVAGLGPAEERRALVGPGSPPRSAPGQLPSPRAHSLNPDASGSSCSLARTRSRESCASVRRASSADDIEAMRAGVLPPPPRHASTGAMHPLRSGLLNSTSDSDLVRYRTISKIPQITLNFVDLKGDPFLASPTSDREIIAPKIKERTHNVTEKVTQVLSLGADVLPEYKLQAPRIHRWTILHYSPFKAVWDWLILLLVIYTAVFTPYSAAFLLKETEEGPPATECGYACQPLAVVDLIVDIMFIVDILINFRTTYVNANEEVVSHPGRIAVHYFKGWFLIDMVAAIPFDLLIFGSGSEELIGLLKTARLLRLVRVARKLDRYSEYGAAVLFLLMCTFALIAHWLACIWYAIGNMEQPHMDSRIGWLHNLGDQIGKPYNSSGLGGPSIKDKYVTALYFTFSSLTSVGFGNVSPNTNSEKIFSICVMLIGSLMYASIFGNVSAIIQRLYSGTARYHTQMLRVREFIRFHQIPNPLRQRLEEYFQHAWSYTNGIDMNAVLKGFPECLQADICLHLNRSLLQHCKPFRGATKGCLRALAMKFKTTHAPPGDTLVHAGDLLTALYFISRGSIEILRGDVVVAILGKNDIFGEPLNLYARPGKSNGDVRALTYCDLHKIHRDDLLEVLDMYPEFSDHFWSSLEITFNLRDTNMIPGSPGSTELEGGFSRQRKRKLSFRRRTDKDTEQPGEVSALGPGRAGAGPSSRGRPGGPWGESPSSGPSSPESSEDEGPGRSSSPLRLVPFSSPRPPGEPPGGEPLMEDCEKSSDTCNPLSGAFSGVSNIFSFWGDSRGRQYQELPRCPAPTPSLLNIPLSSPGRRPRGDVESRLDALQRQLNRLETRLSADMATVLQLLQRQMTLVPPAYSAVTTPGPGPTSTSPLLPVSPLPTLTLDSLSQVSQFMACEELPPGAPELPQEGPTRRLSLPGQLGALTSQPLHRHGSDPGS
Chain of Acetylcholinesterase (Homo sapiens) (P22303 whole entry, looked up): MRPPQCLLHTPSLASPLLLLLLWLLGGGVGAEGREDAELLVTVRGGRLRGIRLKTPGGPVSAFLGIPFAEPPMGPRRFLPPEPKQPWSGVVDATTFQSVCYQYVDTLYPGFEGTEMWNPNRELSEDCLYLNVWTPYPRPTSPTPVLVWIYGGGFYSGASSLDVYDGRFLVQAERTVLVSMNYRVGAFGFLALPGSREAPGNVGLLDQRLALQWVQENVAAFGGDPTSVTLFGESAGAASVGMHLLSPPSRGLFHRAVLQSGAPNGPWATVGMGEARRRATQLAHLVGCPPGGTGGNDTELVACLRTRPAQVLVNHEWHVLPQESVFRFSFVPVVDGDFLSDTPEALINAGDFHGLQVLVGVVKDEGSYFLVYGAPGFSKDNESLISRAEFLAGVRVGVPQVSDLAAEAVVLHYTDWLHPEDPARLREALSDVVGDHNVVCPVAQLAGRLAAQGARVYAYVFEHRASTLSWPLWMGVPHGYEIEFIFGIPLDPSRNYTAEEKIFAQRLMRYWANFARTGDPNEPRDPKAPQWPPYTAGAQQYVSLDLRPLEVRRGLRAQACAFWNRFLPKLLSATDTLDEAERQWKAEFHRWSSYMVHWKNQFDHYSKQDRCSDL
Chain of Cytochrome P450 3A4 (Homo sapiens) (P08684 whole entry, looked up): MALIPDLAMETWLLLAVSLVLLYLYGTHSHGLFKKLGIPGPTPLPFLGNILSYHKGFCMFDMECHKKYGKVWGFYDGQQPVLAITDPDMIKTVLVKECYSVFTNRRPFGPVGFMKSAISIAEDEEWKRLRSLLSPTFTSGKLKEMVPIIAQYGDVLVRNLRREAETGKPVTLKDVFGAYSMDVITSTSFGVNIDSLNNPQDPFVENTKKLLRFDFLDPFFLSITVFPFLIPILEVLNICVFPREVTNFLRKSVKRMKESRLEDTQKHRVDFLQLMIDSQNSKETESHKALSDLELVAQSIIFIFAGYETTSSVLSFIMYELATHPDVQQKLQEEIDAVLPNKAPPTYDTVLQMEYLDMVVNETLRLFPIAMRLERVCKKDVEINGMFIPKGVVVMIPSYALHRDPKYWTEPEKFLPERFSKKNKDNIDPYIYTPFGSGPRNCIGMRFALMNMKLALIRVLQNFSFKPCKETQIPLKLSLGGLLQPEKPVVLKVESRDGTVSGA

| Compound | Potency [1] | outcome [2] | Potency [3] | outcome [4] | Potency [5] | Potency [6] | Potency [7] | Potency [8] | Potency [9] | Potency [10] | Potency [11] | Potency [12] | Potency [13] | Potency [14] | Potency [15] | Potency [16] | Potency [17] | max activation [18] | outcome [19] | Potency [20] |
| --- | --- | --- | --- | --- | --- | --- | --- | --- | --- | --- | --- | --- | --- | --- | --- | --- | --- | --- | --- | --- |
| [N-]=[N+]=CC(=O)OC[C@H](N)C(=O)O | inactive | inactive | inactive | inactive | inactive | inactive | inactive | inactive | inactive | inactive | inactive and 30.9 µM (active) | inactive | inactive | inactive | inactive | – | – | – | – | – |
| CCCCCCCCCCCCCCCCCC(=O)O | inactive | inactive | inactive | inactive | inactive | 30.4 µM (active) and inactive | – | – | – | – | 35.3 µM (active) and inactive | 281 nM (active) and inactive | 1.12 µM (active) and inactive | inactive | inactive | inactive | inactive | – | – | – |
| OCC(O)CCl (stereo not drawn) | inactive | inactive | inactive | inactive | inactive | inactive | inactive | inactive | inactive | inactive | inactive | 79.6 µM (active) and inactive | inactive | inactive | inactive | – | – | – | – | – |
| NNc1ccccc1 | inactive | inactive | inactive | inactive | inactive | 61 µM (active) and inactive | – | – | – | – | – | – | 39.5 µM (active) and 39.8 µM (active) and 50.2 µM (active) | inactive | – | – | inactive | -1.33% (inactive) | – | – |
| Oc1ccc(Cl)cc1 | inactive | inactive | inactive | inactive | inactive | – | – | – | – | – | – | – | – | inactive | – | – | – | 1.52% (inactive) | inactive | – |
| Cc1ccccc1N | inactive | inactive | inactive | inactive | inactive | inactive and 54.5 µM (active) | – | – | – | – | inactive and 40.7 µM (active) | – | 40.7 µM (active) and 79.6 µM (active) and 35.6 µM (active) | inactive | inactive and 28.8 µM (active) and 28.3 µM (active) | – | – | – | – | inactive and 36.3 µM (active) and 31.7 µM (active) |
| C=C(C)C(=O)OCC(CC)CCCC (stereo not drawn) | inactive | inactive | inactive | inactive | inactive | inactive | inactive | inactive | inactive | inactive | inactive | 40.7 µM (active) and inactive | inactive | inactive | inactive | – | – | – | – | – |
| O=P1(NCCCl)OCCCN1CCCl (stereo not drawn) | inactive | inactive | inactive | inactive | inactive | – | – | – | – | – | – | – | – | inactive | – | – | – | – | inactive | – |
| Nc1ncc([N+](=O)[O-])s1 | inactive | inactive | 30.9 µM (active) and inactive | inactive | 54.9 µM (active) and inactive | inactive | inactive | inactive | inactive | – | inactive | 71.6 µM (active) and 50.2 µM (active) | 63.3 µM (active) | inactive | inactive | – | – | – | – | – |
| CN(C)NC(=O)CCC(=O)O | inactive | inactive | inactive | inactive | inactive | inactive | inactive | inactive | inactive | inactive | inactive | inactive | inactive | inactive | inactive | – | – | – | – | – |
| CC(=O)C1CCOC1=O (stereo not drawn) | inactive | inactive | inactive | inactive | inactive | inactive | inactive | inactive | inactive | inactive | inactive | inactive | inactive | inactive | inactive | – | – | – | – | – |
| CNC(=O)O/N=C/C(C)(C)S(C)=O (stereo not drawn) | inactive | inactive | 49.2 µM (active) and inactive | inactive | – | inactive | 322 nM (active) and 354 nM (active) | 572 nM (active) and 316 nM (active) | 57.2 nM (active) and 35.4 nM (active) | – | inactive | inactive | inactive | inactive | inactive | – | – | – | inactive | inactive |
| CC[N+](=O)[O-] | inactive | inactive | inactive | inactive | inactive | inactive | inactive | inactive | inactive | – | inactive | 72.5 µM (active) and inactive | inactive | inactive | inactive | – | – | – | – | – |
| Cc1cc(Cl)ccc1OC(C)C(=O)O (stereo not drawn) | inactive | inactive | – | inactive | inactive | inactive | inactive | inactive | inactive | – | inactive | 78.3 µM (active) and inactive | 44.1 µM (active) and inactive | inactive | inactive | – | – | – | – | – |
| O=C/C=C/c1ccccc1 | inactive | inactive | inactive | inactive | inactive | – | inactive | inactive and 64 µM (active) | inactive and 36 µM (active) | inactive | inactive | inactive and 79.6 µM (active) | inactive | inactive | inactive | inactive | inactive | 2.2% (inactive) | inactive | – |
| CCSC(=O)N1CCCCCC1 | inactive | inactive | inactive | inactive | inactive | inactive | inactive | inactive | inactive | inactive | 30.8 µM (active) and inactive | 34.6 µM (active) | 38.8 µM (active) and inactive | inactive | 30.8 µM (active) and inactive | – | – | – | – | – |
